The values that follow come from ChEMBL document CHEMBL3433997, “St. Jude Leishmania screening dataset” (2016).

By inhibition is commonly meant the change of the read-out against control, counted positive when it falls.

In this assay the target is Solute carrier family 2, facilitated glucose transporter member 1 (Homo sapiens) (UniProt P11166). Kind of assay: ST_JUDE_LEISH: Cytotoxicity at 2uM final concentration against transgenic Leishmania Mexicana promastigotes LmGLUT1 that are glucose transport deficient and complemented with the human glucose transporter GLUT1. Activity is measured by DNA content using SYBR green in vitro. In kind it is functional.
Sequence of Solute carrier family 2, facilitated glucose transporter member 1 (Homo sapiens) (P11166 whole entry): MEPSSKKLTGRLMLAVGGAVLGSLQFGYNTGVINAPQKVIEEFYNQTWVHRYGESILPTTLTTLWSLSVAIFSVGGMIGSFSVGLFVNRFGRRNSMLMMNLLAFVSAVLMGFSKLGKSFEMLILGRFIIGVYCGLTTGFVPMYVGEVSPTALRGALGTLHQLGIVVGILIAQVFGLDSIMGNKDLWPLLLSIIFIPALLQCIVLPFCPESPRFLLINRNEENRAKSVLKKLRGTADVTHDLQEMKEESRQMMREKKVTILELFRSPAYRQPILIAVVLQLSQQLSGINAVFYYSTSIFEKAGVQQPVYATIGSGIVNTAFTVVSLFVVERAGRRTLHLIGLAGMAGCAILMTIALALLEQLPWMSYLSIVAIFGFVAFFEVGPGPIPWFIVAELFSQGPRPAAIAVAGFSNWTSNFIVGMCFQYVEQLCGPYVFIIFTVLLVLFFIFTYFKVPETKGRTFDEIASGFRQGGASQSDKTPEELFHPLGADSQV
Regarding `O=C(/C=C/c1c(Cl)cccc1Cl)NC1CCC(CN2CCC(Cc3cc4ccccc4[nH]3)CC2)CC1` (centres undefined), the inhibition turned out to be 4.15%.

For `Oc1ccc(CCNCCCCCCNCCc2ccc(Cl)cc2)c(Cl)c1O`, the inhibition is -2.47%.

For `COc1ccccc1-c1nc2nc(N)nc(N)c2nc1-c1ccccc1OC`, the inhibition is 0.82%.

On to `c1ccc(Oc2ccc(Nc3ccnc(Nc4ccc(OCCN5CCCCC5)cc4)n3)cc2)cc1`, for which the inhibition came out at 8.95%.

For `O=C1CCCN1CCCNCc1cccc(-c2cccc(-c3nc4cc(F)ccc4[nH]3)c2)c1`, the inhibition was 0.85%.

For the molecule `O=C(C=Cc1cccc(F)c1)NC1CCC(CCN2CCc3ccc(-c4cnccn4)cc3CC2)CC1` (centres undefined), the inhibition came out at 14.4%.

As for `CCc1nc(N)nc(N)c1-c1ccc2c(c1)CCCC2`, the inhibition stood at 2.54%.

On to `O=C(Oc1ccc(C2CNCCc3c2cc(OC(=O)c2ccc(O)cc2)c(OC(=O)c2ccc(O)cc2)c3Cl)cc1)c1ccc(O)cc1` (centres undefined), for which the inhibition was determined as 4.39%.

Turning to `CC(C)Cn1cc(C2CCN(CCN3CCC(CNC(=O)c4ccc(-c5ccc(C#N)cc5)cc4)CC3)CC2)c2ccccc21`, the inhibition is 2.71%.

On to `Nc1cccc(CNCc2cccc(-c3cccc(-c4nc5ccccc5[nH]4)c3)c2)c1`, for which the inhibition was -1.07%.

With `Cc1cc(CNC(c2ccccc2)C2CCC2)cc(C)c1O` (centres undefined), the inhibition was found to be 14.2%.

With `CC1CC(C)CN(S(=O)(=O)c2cc(C(=O)Nc3cccc([N+](=O)[O-])c3)ccc2Br)C1` (centres undefined), the inhibition worked out at 7.03%.

In the case of `CCc1nc2nc(C)cc(Nc3cc(C)cc(C)c3)n2n1`, the inhibition worked out at 3.06%.

Regarding `Cc1sc2ncnc(Sc3nc4ccccc4[nH]3)c2c1C`, the inhibition was found to be 5.47%.

As to `O=C(N[C@@H](CC1CCCCC1)C(=O)NC1CCCCCC1)c1ccc(O)c(-c2ccc(Cl)c(Cl)c2)c1`, the inhibition is -0.25%.

As to `O=C(Nc1ccc(C(=O)OCC2CCCCC2)cc1)N[C@@H](Cc1ccc(O)cc1)C(=O)NC1CCN(Cc2ccc(O)cc2)C1` (some centres undefined), the inhibition was 3.7%.

On to `CCCN(c1ccc(C(F)(F)F)cc1[N+](=O)[O-])S(=O)(=O)C(c1ccccc1)c1ccc(C(F)(F)F)cc1[N+](=O)[O-]` (centres undefined), for which the inhibition is -0.48%.

Regarding `COc1ccc(C(=O)CCC(=O)N(CCSC(C)(C)C)Cc2ccc(-c3ccc(CNCCc4ccc(S(C)(=O)=O)cc4)cn3)cc2)cc1F`, the inhibition turned out to be 10.4%.

As to `Cc1nc(N)nc(N)c1CCCOc1ccccc1Br`, the inhibition is 5.7%.

For the molecule `FC(F)(F)c1ccc2[nH]c(-c3cccc(-c4cccc(CN5CCN(c6ccncc6)CC5)c4)c3)nc2c1`, the inhibition was 1.83%.

Regarding `Cc1cc(N/N=C/c2ccccc2[N+](=O)[O-])c2cc(C(F)(F)F)ccc2n1`, the inhibition was -3.14%.

As for `Cc1ccc(O)cc1Nc1ccnc2ccc(-c3cccc(CN(C)C)c3)cc12`, the inhibition is 0.24%.

Turning to `CN1CCOc2ccc(Nc3nnc(-c4cccc(-c5cccnc5)c4)o3)cc2C1`, the inhibition amounted to 3.12%.

Turning to `CCC1CN2CCc3c([nH]c4ccc(OC)cc34)C2CC1CC1NCCc2cc(OC)c(OC)cc21` (centres undefined), the inhibition was 3.04%.

In the case of `COc1ccc2nccc([C@@H](O)CN3CCC(NCc4cc5oc(=O)[nH]c5cc4F)CC3)c2c1`, the inhibition turned out to be 0.09%.

Regarding `Nc1nc(N)c2c(ccc3c2ccn3CCCC(F)(F)F)n1`, the inhibition is 14.2%.

`O=C(/C=C/c1ccccc1O)N1CCC(CCN2CCC(c3c[nH]c4ccccc34)CC2)CC1`: the inhibition is -5.26%.

Consider `CC(C)c1ccc(-c2nc3cc(Cl)cnc3[nH]2)cc1`, for which the inhibition stood at 3.03%.

As for `CN1CCC(NCc2cccc(-c3cccc(S(=O)(=O)NCc4ccccc4)c3)c2)CC1`, the inhibition came to 4.86%.

Consider `CN1CCCN(Cc2ccc(-c3cccc(NC(=O)c4ccc(Cl)cc4)c3)cc2)CC1`, for which the inhibition was determined as 3.92%.

With `C=CCN1Cc2c(O)cccc2C(c2ccc(O)c(O)c2)C1` (centres undefined), the inhibition worked out at 6.49%.

Regarding `CCc1cn2c3c(cc(C(=O)N[C@@H](Cc4ccccc4)[C@H](O)CNC4CCCC4)cc13)N(C)S(=O)(=O)CC2`, the inhibition came to 8.55%.

As to `COc1cc2nc(Nc3ccc4c(c3)OCCO4)nc(N)c2cc1OC`, the inhibition was -0.32%.

For the molecule `Clc1cccc(-c2nc(Nc3ccnc(-c4ccc(CN5CCOCC5)cc4)c3)c3ccccc3n2)c1`, the inhibition amounted to 4.42%.

Turning to `O=C(NCc1cccc(F)c1)Nc1cccc(-c2cccc(-c3nc4cc(C(F)(F)F)ccc4[nH]3)c2)c1`, the inhibition was found to be 0.12%.

`COc1cccc(NC(=O)NC2CCN(c3ccnc(Nc4ccc(F)cc4)n3)C2)c1` (centres undefined): the inhibition came out at 0.39%.

Consider `COc1cccc(C2=CC(C)(C)Oc3cc(OCCN(C)C)ccc32)c1`, for which the inhibition was 0.35%.

`O=C(Nc1ccc(-c2cccc(-c3nc4cc(C(F)(F)F)ccc4[nH]3)c2)cc1)c1ccc(=O)[nH]n1`: the inhibition stood at 3.7%.

With `CCN(CC)CCN(CCCc1ccc(-c2ccc(C(F)(F)F)cc2)cc1)C(=O)Cn1c(CCc2cccc(F)c2F)nc(=O)c2ccccc21`, the inhibition came out at 2.87%.
